This is a sample that favours compounds with a hit; in the whole collection about 2.7% have one here.
F508del corr: CFTR F508del correction in bronchial cells; CFBE cells, YFP halide quenching; stimulated with forskolin plus potentiator P3; % fluorescence drop versus neutral controls; activity (quench increase), % at 7.58 µM; 350,000 tested, 0.36% active;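 active means mean added fluorescence quench of at least 8% versus neutral control, with both replicates also reaching 8%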;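 further: cells transiently co-express mutant CFTR-F508del with the halide-sensitive YFP; corrector assay measuring rescue of mutant channel to the surface after 24 h compound exposure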
PGC1a acetyl inh: modulators of PGC1a acetylation; U2OS PGC1a acetylation, AlphaScreen anti-acetyl-lysine; with virally co-expressed GCN5 acetyltransferase; inhibition, % at 15.6 µM; 350,000 tested, 0.17% active;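 active means every replicate shows inhibition of at least 40%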;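 further: 0% = neutral control wells and 100% = positive control wells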
PAX8 inh HTS: inhibitors of PAX8 transcriptional activity in RMG-I cells | RMG-I TPO-luciferase reporter, SteadyGlo, 24 h | inhibition, % at 12.6 µM | 360,000 tested, 1.2% active;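 active means mean replicate inhibition at least 60% with every replicate also reaching 60%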;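 further: luciferase light reporting Pax8 driven TPO promoter activity; plate controls were median of neutral control wells for no effect and mitoxantrone controls for full effect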
INS-1E GSIS act: primary screen for activators of insulin secretion dependent on glucose, INS-1E cells, GLuc reporter luminescence; INS-1E GLuc reporter insulin secretion, 2-3 h; activation, % at 16.6 µM; 370,000 tested, 0.61% active; AID 743287;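 active means lowest replicate activation of at least 40%, so every replicate reaches that level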;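 further: 0% = median of neutral control wells and 100% = median of IBMX positive control wells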
EWS-Fli inh: inhibitors of EWS/Fli oncoprotein transcriptional activity. inhibition, % at 12.6 µM. A673 NR0B1-luciferase reporter, viability-normalised. 350,000 tested, 0.67% active;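 active means mean inhibition of at least 50% after viability correction, with every replicate also passing that limit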;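 further: firefly luciferase signal divided by Alamar Blue viability fluorescence both relative to DMSO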
Env fusion inh: inhibitors of HIV Env-mediated cell fusion; HeLa-JRFL Env/CEM21 cell fusion, luciferase; inhibition, % at 12.3 µM; 360,000 tested, 1.1% active; AID 651610;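 active means mean replicate inhibition score of at least 50 and every replicate individually at or above 50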;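 further: 0% = plate neutral controls and 100% = maraviroc near 300 nM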
Starred values were filed as active, the others as inactive; ? = inconclusive; . = no result shown; [ ] = dose if it differs, or a comment.

SMILES	F508del corr	PGC1a acetyl inh	PAX8 inh HTS	INS-1E GSIS act	EWS-Fli inh	Env fusion inh
COc1ccc(C(=O)CCS(=O)(=O)c2ccc(C)cc2)cc1OC	-0.3	.	96.4*	22.4	-2.4	.
CCOC(=O)c1c(C)[nH]c(C)c1C(=O)COC(=O)c1ccc([N+](=O)[O-])s1	9.3*	-6.1	5.5	-5.0	-2.9	.
CO[C@H]1CN(C)C(=O)c2cc(NC(=O)c3ccccc3)ccc2OC[C@@H](C)N(C(=O)CN(C)C)C[C@H]1C	-1.9	1.6	.	-3.4	-0.8	.
COc1ccc(N(Cc2cc3cc(OC)ccc3[nH]c2=O)S(=O)(=O)c2ccc(NC(C)=O)cc2)cc1	1.8	.	91.1*	12.2	.	17.5
CSc1c(CC(=O)NCCCO)n(Cc2ccccc2)c2ccccc12	-0.9	-4.1	8.7	6.8	3.6	5.7
COc1ccc(NC(=O)Nc2ccc3c(c2)CC(=O)N([C@@H](C)CO)C[C@H](C)[C@@H](CN(C)Cc2ccc(C(=O)O)cc2)O3)cc1	0.1	11.1	.	15.0	-52.7	-1.7[16.7 µM]
CO[C@H]1CN(C)C(=O)c2ccc(NC(=O)C3CC3)cc2OC[C@H](C)N(CC2CC2)C[C@H]1C	-2.9	2.9	6.8	0.0	-10.1	.
CCc1nn(C(C)C(=O)N2CC(C)CC(C)C2)c(=O)c2cc3occc3n12 (stereo unspecified)	2.2	-3.8	-3.1	6.0	.	-11.4
CCCNC(=O)N1CC2(C1)[C@@H](c1ccccc1)[C@H](CO)N2Cc1ccc(F)cc1	3.8	-0.3	-12.7	-2.3	6.4	.
O=C(C[C@@H]1CC[C@H]2[C@@H](COC[C@@H](O)CN2C(=O)c2ccc(F)cc2)O1)NC1Cc2ccccc2C1	-3.0	22.1	1.3	-0.9	-2.8	66.9*[16.7 µM]
O=C(CSc1nc2ccccc2c(=O)n1Cc1ccccc1)NCc1ccco1	.	-4.6	.	81.0*	.	6.7
CNC[C@H]1Oc2c(N)cccc2C(=O)N(C)C[C@H]1C	.	.	.	9.2	.	.
Oc1ccc(C[C@H]2CN([C@@H](Cc3ccc(O)cc3)CN3CCC[C@@H]3CN3C(=S)NC[C@@H]3Cc3ccccc3)C(=S)N2CC2CCCCCC2)cc1	-2.2	-7.7	88.6*	.	34.5	17.4
CO[C@H](CN(C)S(=O)(=O)c1ccc(Cl)cc1)[C@@H](C)CN([C@@H](C)CO)S(=O)(=O)c1cccc(Cl)c1	-0.4	-30.4	-2.5	-29.8	8.8	77.2*[16.7 µM]
Cc1noc(C)c1NC(=O)N[C@H]1CC[C@H](CC(=O)N2CCN(C)CC2)O[C@@H]1CO	0.0	-2.0	.	6.3	.	.
CCC1(O)C(=O)OCc2c1cc1n(c2=O)Cc2cc3c(N)cccc3nc2-1 (stereo unspecified)	2.1	-1.8	110.0*	.	54.7*	67.9*
C[C@]12CCC(=O)C=C1CCC1C2CC[C@@]2(C)C1CCC21OCCO1 (stereo partly specified)	-3.3	-5.5	21.0	.	5.1	-53.6
CCn1nc2cc(C(=O)NCc3cc(C(F)(F)F)cc(C(F)(F)F)c3)ccc2c1OC	-1.5	-0.4	-7.0	4.0	1.1	-15.3
C/C=C/c1ccc2c(c1)O[C@H](CN(C)C)[C@@H](C)CN([C@@H](C)CO)S2(=O)=O	-0.3	-8.7	.	9.7	3.0	?
O=C(Nc1ccc(Cl)cc1)N[C@@H]1CC[C@@H](CCn2cc(-c3ccccc3F)nn2)O[C@@H]1CO	-1.0	1.5	5.4	-17.1	2.4	-15.3[16.7 µM]
O=C(Nc1cc(C(F)(F)F)ccc1F)C1Cc2c(-c3ccccc3Oc3ccccc3)ccnc2O1 (stereo unspecified)	0.0	.	27.5	.	9.0	78.8*
CC(C)C#Cc1ccc2c(c1)O[C@H](CN(C)Cc1cncnc1)[C@H](C)CN([C@H](C)CO)S2(=O)=O	0.2	-15.4	.	-7.2	0.9	-7.6[16.7 µM]
C[C@H](CO)N1C[C@H](C)[C@H](CN(C)S(=O)(=O)c2ccc(Oc3ccccc3)cc2)OCc2cnnn2CCCC1=O	-1.5	-0.1	16.7	-9.1	-0.5	.
O=C(/C=C/c1ccc(Cl)cc1Cl)N1CCN(c2ccccc2[N+](=O)[O-])CC1	-2.1	.	118.6*	-14.2	3.0	.
O=C(O)c1ccc(OS(=O)(=O)c2cccc(C(F)(F)F)c2)cc1	-2.8	1.5	-5.4	72.6*	5.9	0.0
SMILES	F508del corr	PGC1a acetyl inh	PAX8 inh HTS	INS-1E GSIS act	EWS-Fli inh	Env fusion inh
Cc1ccc(S(=O)(=O)Nc2cccc3c2O[C@H](CN(C)Cc2ccc(Cl)c(Cl)c2)[C@@H](C)CN([C@@H](C)CO)C3=O)cc1	1.8	-50.5	5.3	-21.5	2.1	37.8[16.7 µM]
CCc1ccc(OCc2n[nH]c(=S)n2C(C)CCCC(C)C)cc1 (stereo unspecified)	17.0*	.	19.5	-4.3	15.2	10.2
O=C(OCCOc1cccc(Cl)c1)c1cc(S(=O)(=O)N2CCCCC2)ccc1N1CCOCC1	5.9	.	55.1	37.9	38.2	75.3*
CC(C)c1ccc(NC(=S)NCc2ccc3c(c2)OCO3)cc1	4.1	4.6	-23.0	-33.8	-1.0	-1.6
O=C(COc1ccc(-n2cnnn2)cc1)Nc1ccc(F)cc1	2.0	-6.7	-5.9	.	2.7	-1.9
C=CCN=C1CCCc2c1[nH]c1ccc(C)cc21	0.4	-6.4	2.2	14.9	-21.3	62.2*
CCCc1cc(=O)n2[nH]cc(-c3ccc(Cl)cc3)c2n1	1.3	.	29.1	-0.4	22.9	84.9*
CC(=O)N(C)C[C@H]1Oc2ccc(NC(=O)NC(C)C)cc2C(=O)N(C)C[C@H]1C	.	.	.	-2.0	.	.
O=C(NCC[C@@H]1CC[C@@H](NC(=O)C2CCC2)[C@@H](CO)O1)c1cnccn1	0.8	-1.9	-2.8	12.1	-2.0	-33.2[16.7 µM]
Cc1ccc(NC(=O)C2CC(=O)N/C(=N/N=C/c3ccco3)S2)cc1C (stereo unspecified)	-0.2	.	117.7*	.	5.1	.
CC1CCCN(C(=O)Cc2cn(Cc3cccc(Cl)c3)c3ccccc23)C1 (stereo unspecified)	1.0	.	64.3*	-6.3	21.3	.
CC(C)CC#Cc1ccc2c(c1)O[C@@H](CN(C)Cc1ccc3c(c1)OCO3)[C@@H](C)CN([C@H](C)CO)S2(=O)=O	-1.5	-22.9	.	-21.4	25.0	15.7[16.7 µM]
Cc1cc2nnc(SCC(=O)NCc3ccco3)n2c2ccccc12	9.8*	2.8	31.0	25.6	51.3*	-62.7
CC[C@H](C)[C@@H](C(=O)NCCCCCCCCCCC(=O)N1CCN(C(=O)OC(C)(C)C)CC1)n1cc(CCCCCNC(=O)OC(C)(C)C)nn1	-4.2	.	63.0*	11.4	22.8	17.9
Cc1ccc(S(=O)(=O)N[C@H]2CC[C@H](CCNC(=O)C3CCCCC3)O[C@@H]2CO)cc1	3.1	-3.3	4.0	-6.3	-2.5	9.9[16.7 µM]
COc1cc(-c2cc(=O)c3c(O)cc(O)cc3o2)cc(OC)c1OC	-4.6	-15.0	.	-1.9	6.0	.
N/C(=N\OC(=O)COc1ccc(Cl)cc1)c1cccnc1	1.4	-0.2	31.0	-7.0	-50.6	.
C[C@H]1CN([C@@H](C)CO)C(=O)Cc2cc(NC(=O)Nc3cccc4ccccc34)ccc2O[C@H]1CN(C)S(=O)(=O)c1ccc(Cl)cc1	2.1	0.1	-64.6	11.6	-4.6	62.2*[16.7 µM]
CCO[C@@H]1OC(C(=O)N2CCN(Cc3ccccc3)CC2)=C[C@H](c2ccc3c(c2)OCO3)[C@H]1CCCO	0.7	-5.5	29.5	.	2.0	6.0[16.7 µM]
Cc1ccc(/C=C2\SC(=O)N(CCC(=O)N3CCN(C)CC3)C2=O)cc1	-0.5	.	-95.2	50.0*	-84.1	-15.7
